HT1080NT lethal = kills 2HG-producing HT-1080-NT fibrosarcoma cells; Potency, µM (top dose mostly 46.1 µM), for inactives: at the highest dose activity, negative = less viability, most hits filed as cytotoxic; HT-1080-NT fibrosarcoma viability, CellTiter-Glo ATP luminescence, 48 h; hit rate 1.6% among 360,000;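 further: NT is the 2HG producing partner of a matched IDH1 knockdown line; 0% = DMSO-treated cells and -100% = media-only wells without cells; nearly all actives have a fitted effect of over 55% in size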
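Compounds were tested in concentration-response format on HT-1080-NT cells for 48 hours at 37 degrees C. Cell viability came from CellTiter-Glo luminescence; curves were classified by r2, response magnitude and activity.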
HT1080 IDH1KD tx = HT-1080 IDH1 knockdown cell toxicity (counter line) | hit rate 2% among 360,000 | HT-1080 IDH1 knockdown viability, ATP luminescence, 48 h | AID 686971 | Potency, µM (doses to about 46.1 µM), for inactives: at the top dose activity, negative = toxicity, hits mostly cytotoxic;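 further: 0% = DMSO wells and -100% = cell-free medium wells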
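Viability of IDH1-knockdown HT-1080 fibrosarcoma cells was assessed by CellTiter-Glo after 48 h at 37 °C with titrated compound; concentration-effect curves were classified by fit quality and response size.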
MCF10A rerep = induces DNA re-replication in MCF 10a normal breast cells | MCF 10A DNA re-replication, Hoechst nuclear intensity, 48 h | Potency, µM (highest dose often 46.1 µM), for the others: at the top dose activity, positive = re-replication, actives largely listed as activators | hit rate 2.9% among 350,000; further: % of control where 0% means no effect; nearly all actives have a fitted effect of over 50% in size
KB-V1 MDR tox = kills drug-selected multidrug resistant KB-V1 cells; KB-V1 MDR cells viability, CellTiter-Glo, 72 h; Potency, µM (series often up to 46.1 µM), usual class: cytotoxic; hit rate 3.4% among 400,000; AID 1347076; further: on the % scale 0 is the no-effect control and ±100 the full control effect; nearly all actives have a fitted effect of over 60% in size
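Cytotoxicity via CellTiter-Glo luminescence after 72 h compound exposure at 37 degrees C. Cells: drug-selected KB-V1 line, DMEM phenol-red free plus 10% FBS. Compounds tested at multiple concentrations; normalized data fitted to concentration-effect curves.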
SW480 rerep = DNA re-replication induction in SW480 cells; AID 624297; hit rate 1.8% among 340,000; SW480 DNA re-replication, Hoechst DNA content imaging, 48 h; Potency, µM (series often up to 46.1 µM), inactives show top-dose re-replication activation, usual class: activators; further: % of control where 0% means no effect; nearly all actives have a fitted effect of over 55% in size
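Image-based read-out: total Hoechst fluorescence of nuclei (405 nm excitation, 500-530 nm emission), with hits raising the fraction of high-intensity nuclei. SW480 colon cells incubated 48 hr with compounds at 37 C.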
KB-3-1 tox = kills parental KB-3-1 adenocarcinoma cells; KB-3-1 viability, CellTiter-Glo ATP luminescence, 72 h; Potency, µM (titrated, usually from 46.1 µM), actives largely listed as cytotoxic; hit rate 1.4% among 400,000; AID 1347075; further: on the % scale 0 is the no-effect control and ±100 the full control effect; nearly all actives have a fitted effect of over 60% in size
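Cytotoxicity measured as CellTiter-Glo luminescence after 72 h at 37 C. Compound titrations were pinned onto drug-naive KB-3-1 parental adenocarcinoma cells grown in DMEM with 10% FBS, and normalized data fitted to concentration-response curves.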
Numbers without * were called inactive; i = inactive; ? = inconclusive; · = no result given. In the library only some 8% were active in any assay of this set; here they are far more common. The call rests on the fitted dose curve; in most records, active means well fitted curve in the direction sought with a large enough effect; inconclusive means small, poorly fitted or top-dose-only effect, or another doubt; inactive means no such curve, though single readings can be large; an effect the other way counts as inactive or inconclusive. Potency means the concentration at half of the fitted maximal effect.

SMILES	HT1080NT lethal	HT1080 IDH1KD tx	MCF10A rerep	KB-V1 MDR tox	SW480 rerep	KB-3-1 tox
O=C(OCC(=O)N1CCN(S(=O)(=O)c2ccc(Cl)cc2)CC1)C1CCC1	0%	2%	-1%	i	0%	i
CCn1cc(CN2CCCC(C(=O)c3ccc(-c4ccccc4)cc3)C2)cn1 (stereo not drawn)	?	23µM*	?	i	?	?
Cc1ccc(C(=O)O/N=C/c2c(N3CCOCC3)n(C)c3ccccc23)cc1	4µM*	3.5µM*	?	?	?	?
Cc1ccnc(N2CCCC(C(=O)Nc3nnc(C)s3)C2)n1 (stereo not drawn)	16%	-8%	-5%	i	4%	i
Cc1cccc(-n2cnc3cc(C(=O)NCC4CCCO4)ccc32)c1 (stereo not drawn)	?	?	·	?	·	18µM*
Cc1cc(C)cc(N(CC(=O)Nc2ccccc2-c2ccccc2)S(=O)(=O)c2ccccc2)c1	11%	15%	22%	i	0%	i
CCOC(=O)c1ccc(Nc2cc(C)nc(-c3ccccc3)n2)cc1	16µM*	18µM*	?	?	?	i
Cc1cc(Nc2cc(Cl)ccc2C)n2nc(Cc3ccccc3)nc2n1	·	·	·	i	·	i
CC(C)CC(=O)Nc1nc2ccc(S(=O)(=O)N3CCOCC3)cc2s1	9.2µM*	18µM*	?	?	18µM*	?
COC(=O)N1C(=O)[C@](c2ccc(Cl)cc2)(C(C)C)N1C(=O)OC	-24%	-13%	?	i	?	i
CC(=O)c1ccc2c(c1)CC1(C2)Cc2cc3c(cc2C1)C(=O)CC3 (stereo not drawn)	?	?	4.1µM*	2.6µM*	7.3µM*	3.7µM*
O=C(NNCC(O)COc1ccccc1)c1ccccc1 (stereo not drawn)	4%	17%	-1%	i	1%	i
CC(C)CCNC1=CC(=O)CC(c2ccccc2)C1 (stereo not drawn)	?	?	?	i	18µM*	?
C=CC[C@H](c1ccc(F)cc1)N(CC(C)C)S(=O)(=O)C=C	·	·	·	i	·	?
CN(C)S(=O)(=O)c1ccc(Cl)c(C(=O)Nc2ccccc2[N+](=O)[O-])c1	-2%	-5%	-2%	16µM*	-39%	i
CCc1nnc(NC(=O)CSc2nnc(C3CCCCC3)n2-c2cccc(Cl)c2)s1	3%	4%	21%	4.1µM*	-10%	i
Cc1c(/C=C/c2ccnc3ccccc23)ccc(N(C)C)c1C	·	·	·	i	·	?
Cc1cccc(-c2noc(-c3ccc(NCc4cccnc4)c([N+](=O)[O-])c3)n2)c1	·	·	·	i	·	i
CC(C)Cn1c(-c2ccccc2Cl)nc2ccccc21	·	·	·	i	·	i
O=[N+]([O-])c1ccccc1S(=O)(=O)NCCC1=CCCCC1	12%	7%	20%	15µM*	-2%	i
COc1ccc(Cl)cc1NC(=O)C/C(C)=N/NC(=O)c1ccccc1[N+](=O)[O-]	-28%	?	-1%	?	10%	i
Cc1nc(NCCc2ccc(F)cc2)c(C#N)c(C)c1[N+](=O)[O-]	1%	3%	?	i	?	i
CC1C(=O)C(C)C(c2ccc(Br)cc2)NC1c1ccc(Br)cc1 (stereo not drawn)	0%	-11%	23µM*	i	?	i
Cc1ccc(NC(=O)c2ccc(NCCc3ccccc3)c([N+](=O)[O-])c2)cc1F	-2%	4%	18µM*	i	4%	?
Cc1ccc(-n2nnc(-c3nsc(NC(=O)c4ccccc4C)n3)c2C)cc1Cl	·	·	·	?	·	i
SMILES	HT1080NT lethal	HT1080 IDH1KD tx	MCF10A rerep	KB-V1 MDR tox	SW480 rerep	KB-3-1 tox
COc1ccc(N2CCN(C(=O)Cc3c(C(=O)O)c(C)cn3C)CC2)cc1	·	·	·	i	·	i
CCCCc1c(Cc2ccccc2)ncn1CCc1ccccc1OC	?	18µM*	·	18µM*	·	21µM*
COc1ccc(C)cc1NC1(c2ccccc2)C(=O)c2ccccc2C1=O	·	·	·	?	·	i
CN(C)CCN(C(=O)c1ccc(S(=O)(=O)N2CCCC2)cc1)c1nc2ccc(Br)cc2s1	?	?	8%	i	-5%	i
COc1ccc(-c2cccc(-c3nc4ccc(Cl)cn4c3NC3CCCCC3)c2)cc1	6%	1%	15µM*	i	?	?
COc1ccccc1Cn1c(C)c(C(=O)NCc2ccc(C#N)cc2)sc1=O	-27%	-28%	·	16µM*	·	i
Cc1noc(-c2ccc(-c3noc(-c4cccc(F)c4)n3)cc2)n1	·	·	·	i	·	i
COc1cc(C2=NOC(C(=O)Nc3ccc(C)cc3)C2)cc(OC)c1OC (stereo not drawn)	4%	-16%	0%	i	3%	i
CC(C)C1C(=O)N(Cc2cn(CCC3OCCCO3)nn2)CCS(=O)(=O)N1Cc1ccc(-c2ccncc2)cc1 (stereo not drawn)	-2%	-6%	·	i	·	16µM*
Cc1cccc(C)c1OC(=O)CSc1nnc(-c2cccs2)o1	·	·	·	i	·	i
CC(C)OCCCn1c(=S)[nH]c2ccc(N3CCOCC3)cc2c1=O	-1%	2%	11%	6.5µM*	3%	?
CCC(=O)Nc1nnc(S(=O)(=O)N(C)Cc2ccc(Cl)cc2)s1	·	·	·	i	·	i
COCc1cc(C)nc2sc(C(=O)Nc3ccccc3OC)c(N)c12	-6%	-5%	?	i	21µM*	i
S=C(Nc1ccc(Cl)cc1)Nc1ccc2c(c1)OCCO2	4%	0%	11%	i	5.2µM*	i

Source: PubChem BioAssay (National Center for Advancing Translational Sciences (NCATS))
